This note sets out measurements from PubChem BioAssay (Tox21).

Values without a mark were called inactive. Inconclusive results are not listed. Activity calls are given as the source filed them. Unless noted, calls follow the shape of the dose curve; as a rule, active = well fitted curve in the direction sought with a large enough effect in the repeat runs; inconclusive = weak or mixed curves; inactive = no such curve, though single readings can be large; an effect the other way counts as inactive or inconclusive.

Test [1] in a line: qHTS assay for small molecule agonists of the p53 signaling pathway (AID 651631; calls by dose curve; also: nearly all actives have a fitted effect of over 15% in size; also: potency is read from the fitted curve at half-maximal effect). In short, it runs like this:
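HCT-116 p53RE-bla reporter line, 16 h compound treatment at 37 °C, then fluorescence after 2 h with B/G FRET substrate.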

A short description of test [2]: qHTS assay for small molecules that induce genotoxicity in human embryonic kidney cells expressing luciferase-tagged ATAD5 (AID 651632). Also: nearly all actives have a fitted effect of over 15% in size. Also: potency is read from the fitted curve at half-maximal effect. The procedure, abridged: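 Genotoxicity read-out via ATAD5-luciferase: HEK293T cells, 16 hr compound incubation at 37C, Amplite detection.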
Test [3] can be described thus: qHTS assay for small molecule agonists of the p53 signaling pathway - cell viability (AID 651633; calls by dose curve;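 also: p53RE-bla HCT reporter cells with a stable beta-lactamase p53 reporter; series mostly up to about 83 µM; nearly all actives have a fitted effect of over 30% in size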). In short, it runs like this:
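Viability counter-read: CellTiter-Glo luminescence (30 min, room temperature) in the same p53RE-bla plates. These plates had been exposed to compounds for 16 h at 37 C.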

Test [4] can be described thus: qHTS assay for small molecules that induce genotoxicity in human embryonic kidney cells expressing luciferase-tagged ATAD5 - cell viability (AID 651634; calls by dose curve; also: nearly all actives have a fitted effect of over 25% in size). In short, it runs like this: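 Live-cell protease activity (CellTiter-Fluor, fluorescence) indicates viability. HEK293T cells with luciferase-tagged ATAD5; 15.5 hr compound treatment at 37C.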
Test [5] can be described thus: qHTS assay for small molecule disruptors of the mitochondrial membrane potential - cell viability (AID 720634; calls by dose curve; also: nearly all actives have a fitted effect of over 20% in size; also: potency is read from the fitted curve at half-maximal effect). In short, it runs like this:
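Human hepatoma HepG2 cells were treated for 1 hr with test chemicals, then given m-MPI dye and CellTiter-Glo. Cell viability reflects luminescence proportional to cellular ATP.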

A short description of test [6]: qHTS assay to test for compound auto fluorescence at 590 nm (red) in HepG2 cells (AID 720674). The procedure, abridged: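 We screened compounds on adherent HepG2 cells, incubating them for an hour at 37 C in 5% CO2 before reading emission at 590 nm under 540 nm excitation; values reflect equivalence to Rose Bengal sodium fluorescence.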
The nature of test [7]: qHTS assay to test for compound auto fluorescence at 535 nm (green) in HepG2 cells (AID 720675).
Test [8] is described as follows: qHTS assay to test for compound auto fluorescence at 460 nm (blue) in HEK293 cells (AID 720678). In short, it runs like this: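 HEK293 cells (2,000 per well, medium with 10% dialyzed FBS) attached for 4-5 hr at 37C, then received compound and stood overnight at 37C, 5% CO2. Blue fluorescence was read at Ex/Em 405/460 nm and expressed relative to triamterene.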
A short description of test [9]: qHTS assay to test for compound auto fluorescence at 590 nm (red) in HEK293 cells (AID 720679). In short, it runs like this:
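HEK293 cells (2,000/well, medium with 10% dialyzed FBS) attached for 4-5 hr at 37C, received 23 nL compound and were incubated overnight at 37C, 5% CO2. Red fluorescence was then read at 540/590nm Ex/Em, referenced to Rose Bengal sodium.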

The nature of test [10]: qHTS assay to test for compound auto fluorescence at 535 nm (green) in HEK293 cells (AID 720680).
Test [11] can be described thus: qHTS assay to test for compound auto fluorescence at 460 nm (blue) in HEK293 cell free culture (AID 720681). The procedure, abridged:
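Blue fluorescence (Ex 405/Em 460 nm, triamterene-equivalent) was read immediately after pin transfer of compound or DMSO into medium (DMEM, 10% FBS) without cells.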

A short description of test [12]: qHTS assay to test for compound auto fluorescence at 535 nm (green) in HEK293 cell free culture (AID 720682). The procedure, abridged: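 Steps: dispense DMEM/10% FBS into empty wells; pin in compound or DMSO; measure fluorescence at 485/535 nm. Values are fluorescein equivalents.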
A short description of test [13]: qHTS assay to test for compound auto fluorescence at 590 nm (red) in HEK293 cell free culture (AID 720683). In short, it runs like this: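 Red-channel autofluorescence of compounds in culture medium (DMEM, 10% FBS), no cells, measured at 540/590 nm. Rose Bengal sodium is the reference fluorophore for equivalence.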
Test [14] can be described thus: qHTS assay to test for compound auto fluorescence at 590 nm (red) in HepG2 cell free culture (AID 720684). In short, it runs like this:
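Plate contents were MEM with 10% FBS plus test compound or DMSO, no cells. Fluorescence was recorded with 540 nm excitation and 590 nm emission.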

A short description of test [15]: qHTS assay to test for compound auto fluorescence at 460 nm (blue) in HepG2 cell free culture (AID 720685). The procedure, abridged:
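Compound (23 nL) or DMSO pinned into cell-free MEM with 10% FBS; blue fluorescence read at 405/460 nm excitation/emission, expressed as auto-fluorescence equivalency to triamterene.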

Test [16] in a line: qHTS assay to test for compound auto fluorescence at 535 nm (green) in HepG2 cell free culture (AID 720686).
Test [17] can be described thus: qHTS assay to test for compound auto fluorescence at 460 nm (blue) in HepG2 cells (AID 720687). In short, it runs like this:
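Blue-channel autofluorescence (Ex/Em 405/460 nm, triamterene-equivalent) was measured after 1 hr compound exposure at 37 C, 5% CO2. Cells were HepG2, plated overnight at 37 C in MEM plus 10% FBS.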

In test [18] the target is Glucocorticoid receptor (Homo sapiens) (UniProt P04150). The test can be described thus: qHTS assay to identify small molecule agonists of the glucocorticoid receptor (GR) signaling pathway (AID 720691; active = well fitted activation curve with a large enough effect in the signal ratio in the repeat runs, not every such curve was filed as active; the % refers to the signal ratio). The procedure, abridged:
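Beta-lactamase reporter activity, read as fluorescence intensity, was measured in GR-bla HeLa cells exposed to compounds for 18 h at 37 C and then loaded with LiveBLAzer B/G FRET substrate for 2 h at room temperature.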

Test [19] shares this target. Briefly: qHTS assay to identify small molecule antagonists of the glucocorticoid receptor (GR) signaling pathway (AID 720692; active = well fitted inhibition curve with a large enough effect in the signal ratio in the repeat runs, not every such curve was filed as active; the % refers to the signal ratio). In short, it runs like this: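 Fluorescence from cleaved LiveBLAzer B/G FRET substrate reports GRE-driven beta-lactamase in HeLa cells; compounds are tested against 5 nM dexamethasone (final) over 18 h at 37 C, substrate incubation 2 h at room temperature.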

The nature of test [20]: qHTS assay for small molecule disruptors of the mitochondrial membrane potential (AID 720635). Also: potency is read from the fitted curve at half-maximal effect. The procedure, abridged: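 Mitochondrial membrane potential tracked with Mito-MPS dye, red aggregates (ex 540/em 590 nm) against green monomers (ex 490/em 535 nm). Compound treatment 1 hr at 37C, dye 30 min in HepG2.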

Chain of Glucocorticoid receptor (Homo sapiens) (P04150 whole entry, looked up): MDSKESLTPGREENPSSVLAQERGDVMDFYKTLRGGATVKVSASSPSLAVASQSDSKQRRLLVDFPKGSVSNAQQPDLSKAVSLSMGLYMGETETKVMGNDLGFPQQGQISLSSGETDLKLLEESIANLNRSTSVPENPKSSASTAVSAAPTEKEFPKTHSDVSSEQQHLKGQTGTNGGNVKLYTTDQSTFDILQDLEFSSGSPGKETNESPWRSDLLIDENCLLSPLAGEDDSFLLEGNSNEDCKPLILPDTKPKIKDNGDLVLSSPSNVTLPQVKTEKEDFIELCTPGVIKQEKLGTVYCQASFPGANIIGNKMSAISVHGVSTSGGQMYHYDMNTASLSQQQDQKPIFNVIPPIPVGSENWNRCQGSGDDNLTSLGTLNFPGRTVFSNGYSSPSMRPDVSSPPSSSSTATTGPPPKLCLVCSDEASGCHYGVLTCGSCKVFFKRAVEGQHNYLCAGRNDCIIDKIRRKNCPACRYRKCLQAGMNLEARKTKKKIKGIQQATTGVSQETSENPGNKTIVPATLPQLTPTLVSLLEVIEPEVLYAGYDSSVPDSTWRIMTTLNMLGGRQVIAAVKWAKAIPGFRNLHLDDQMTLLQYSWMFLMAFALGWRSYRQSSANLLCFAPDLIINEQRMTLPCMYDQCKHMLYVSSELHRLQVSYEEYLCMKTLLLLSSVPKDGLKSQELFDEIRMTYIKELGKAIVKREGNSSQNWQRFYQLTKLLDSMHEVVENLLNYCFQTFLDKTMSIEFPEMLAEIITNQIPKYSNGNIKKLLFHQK

With `CCC(C)COC(=O)CC(C)C` (centres undefined), the Potency result in test [1], in [2], in test [3], in test [4], in [5] and in test [8] was “inactive” throughout. For the same compound, the Potency entry in test [11], in [15] and in test [17] was “inactive” in each case. The result in [6], in test [7], in [9], in test [10], in [12] and in [13] was inactive. Further, the result in [14] and in test [16] was inactive.
`Brc1cc2ccccc2c2ccccc12`: the Potency entry in test [1], in test [2], in test [3], in test [4], in test [5] and in test [8] was “inactive” throughout. Further, the Potency entry in test [11], in [15], in test [17] and in test [18] was “inactive” in each case. In addition, the compound was classed as inactive in [6], in test [7], in [9], in test [10], in [12] and in test [13]. Moreover, the call in test [14] and in test [16] was inactive.
Turning to `CC(=O)Nc1ccc(C)cc1C`, the Potency result in test [1], in test [2], in test [3], in test [4], in [5] and in test [11] was “inactive” throughout. The Potency entry in test [15] and in [17] was “inactive” in each case. In addition, the compound was called inactive in [6], in test [7], in test [9], in test [10], in test [12] and in test [13]. For the same compound, the outcome in [14] and in [16] was inactive.
`CC(C)=CC(=O)C=C(C)C`: the Potency result in [1], in [2], in test [3], in test [4], in [5] and in test [8] was “inactive” each time. For the same compound, the Potency result in test [11], in test [15] and in test [17] was “inactive” each time. Moreover, the outcome in [7], in test [9], in [10], in test [12], in test [13] and in [14] was inactive. Besides, the compound was classed as inactive in [16].
With `CCOC(C)=O`, the Potency entry in test [1], in test [2], in test [3], in test [4], in [5] and in test [11] was “inactive” each time. The Potency result in [15], in test [17], in test [18] and in test [19] was “inactive” each time. The compound was classed as inactive in [6], in [7], in test [9], in test [12], in test [13] and in test [14]. The outcome in [16] was inactive.
As to `c1cc(N(CC2CO2)CC2CO2)ccc1Cc1ccc(N(CC2CO2)CC2CO2)cc1` (centres undefined), the Potency in [1] was 24.3 µM (active); in [2], 15.4 µM (active); in test [5], 48.6 µM (active); in [20], 27.3 µM (active). The Potency entry in [3], in [8], in test [11], in test [15] and in test [17] was “inactive” in each case. Also, the result in test [6], in test [7], in test [9], in test [10], in [12] and in [13] was inactive. For the same compound, the call in test [14] and in test [16] was inactive.
`CCCCCCCCCCC(=O)O`: the Potency result in [1], in test [2], in test [3], in test [4], in [5] and in [8] was “inactive” in each case. Also, the Potency result in test [11], in [15], in [17] and in [18] was “inactive” throughout. The compound was classed as inactive in test [6], in test [7], in [9], in test [10], in [12] and in [13]. For the same compound, the result in test [14] and in [16] was inactive.
